Experimental findings from PubChem BioAssay AID1851 (National Center for Advancing Translational Sciences (NCATS), 2009) are described below.

Among all 16,000 compounds or so, about 5,100 (32%) were called active. About 25% were inconclusive and are not listed. Calls follow the shape of the dose curve; as a rule, active = well fitted curve in the direction sought with a large enough effect; inconclusive = small, poorly fitted or top-dose-only effect, or effect the other way; inactive = no such curve, though single readings can be large or run the other way. Some of the results follow.
% is scaled to controls: 0 for no effect and ±100 for the full control effect.

Sequence of Cytochrome P450 3A4 (Homo sapiens) (P08684 whole entry, looked up): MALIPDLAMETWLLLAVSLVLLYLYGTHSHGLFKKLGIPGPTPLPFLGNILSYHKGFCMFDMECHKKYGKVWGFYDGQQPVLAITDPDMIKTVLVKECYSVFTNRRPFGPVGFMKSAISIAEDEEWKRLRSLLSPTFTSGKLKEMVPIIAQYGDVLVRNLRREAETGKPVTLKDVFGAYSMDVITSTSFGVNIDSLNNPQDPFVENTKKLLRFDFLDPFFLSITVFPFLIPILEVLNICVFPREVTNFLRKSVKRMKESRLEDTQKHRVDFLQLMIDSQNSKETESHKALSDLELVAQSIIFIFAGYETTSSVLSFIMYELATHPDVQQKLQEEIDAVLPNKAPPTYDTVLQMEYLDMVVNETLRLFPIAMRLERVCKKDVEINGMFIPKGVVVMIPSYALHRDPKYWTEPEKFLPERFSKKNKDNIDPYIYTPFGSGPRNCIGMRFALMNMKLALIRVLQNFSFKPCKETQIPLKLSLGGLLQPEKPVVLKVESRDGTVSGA

The experiment addresses Cytochrome P450 3A4 (Homo sapiens) (UniProt P08684). In words: Cytochrome panel assay with activity outcomes. To be noted: recombinant CYP, pro-luciferin dealkylation, luminescence, p450-cyp3a4; series mostly up to 57.1 µM; activity, negative = inhibition: at the top concentration.
As for `COc1ccc(-c2nc3cnc(N4CCOCC4)nc3n(C[C@H]3CCCO3)c2=O)cc1`, the “activity, negative = inhibition” value was -3.59% (inactive).

For `CCc1c(C)nc(N)n2c(SCC(=O)Nc3ccccc3)nnc12`, the AC50 is 17.8 µM (active). For `COc1ccc(Oc2ncc3nc(C)c(=O)n(Cc4cccs4)c3n2)cc1`, the AC50 is 3.16 µM (active). For the molecule `Oc1ccccc1-c1cc(-c2ccccc2)no1`, the “activity, negative = inhibition” value was 1.55% (inactive). In the case of `O=C(N/C(=C\c1cccnc1)C(=O)N1CCOCC1)c1cccc(Br)c1`, the AC50 is 1 µM (active). In the case of `CCN(CC)c1ccc(C(=O)OCc2cc(=O)oc3cc(O)ccc23)cc1`, the AC50 was 6.31 µM (active). In the case of `CCCN(CCC)C(=S)NC(=O)c1ccc(Cl)cc1Cl`, the AC50 is 14.1 µM (active). On the same count and under the same terms, the same measure for `COc1ccccc1-n1c(SCC(=O)Nc2ccccc2F)nc2[nH]ncc2c1=O`: 14.1 µM (active). For `CCCCOc1cc(C(=O)NCCN(CC)CC)c2ccccc2n1`, the activity, negative = inhibition was -21.5% [at 25.6 µM] (inactive). Still for that read-out and setting: the figure for `CC(C)CO/N=C1/C[C@@H](O)[C@@H](O)[C@@H]2[C@H]3C(=O)N(c4ccc(F)cc4F)C(=O)[C@@H]3CC[C@@H]12` is 0.624% [at 11.4 µM] (inactive). As for `Cc1cccc(NC(=O)CSc2nnnn2C)n1`, the “activity, negative = inhibition” value was -9.12% (inactive). On to `C=CCN(CC=C)C(=S)Nc1ccccc1`, for which the activity, negative = inhibition is -16.5% [at 2.29 µM] (inactive). In the case of `Cc1ccc(C2/C(=C(/O)c3ccc(Cl)cc3)C(=O)C(=O)N2CC2CCCO2)o1` (configuration not stated), the “activity, negative = inhibition” value was -22.7% (inactive). On to `CCCCCCCCCCCCCCCC(=O)C(F)(F)F`, for which the “activity, negative = inhibition” value is -11.7% (inactive). `COc1ccc(N2C(=O)CCC(C(=O)O)C2c2ccc(F)cc2)cc1` (configuration not stated): the “activity, negative = inhibition” value is 3.77% (inactive).

As for `CNC(=O)COC(=O)c1cc2c(C)nn(-c3ccc(F)cc3)c2s1`, the “activity, negative = inhibition” value is -30% (inactive). Broadly, the AC50 is the concentration giving half of the maximal activity seen. As for `Cc1oc(-c2cccc(Cl)c2)[n+]([O-])c1C`, the “activity, negative = inhibition” value is 1.66% (inactive). For the molecule `CC(=O)N(/N=C/c1cccc(C)c1)c1nc(-c2ccc(Br)cc2)cs1`, the AC50 result is “inactive”.

`O=c1[nH][nH]cc1C=Nc1ccccc1O`: the activity, negative = inhibition is -5.56% [at 11.4 µM] (inactive). Same read-out and setting: the same measure for `CN(Cc1ccco1)c1cc(-c2cccc(C#N)c2)ncn1`: -4.27% (inactive); for `CC(C)(C)c1ccc(OCC(=O)N/N=C/c2cc(Br)ccc2OC(=O)c2ccco2)cc1`: -3.57% (inactive). On to `O=C(CSCc1cccc(Br)c1)N/N=C/c1ccc2c(c1)OCO2`, for which the AC50 was 3.98 µM (active). For the molecule `C[C@@H]1C[C@H](C)CN(S(=O)(=O)c2cc(Cl)c(Oc3ccc([N+](=O)[O-])cc3Cl)c(Cl)c2)C1`, the activity, negative = inhibition was -9.23% [at 11.4 µM] (inactive). For `C[C@](N)(C(=O)O)c1ccc(-c2nn[nH]n2)cc1`, the “activity, negative = inhibition” value was -6.26% (inactive). Take `Cc1nc(NC(=O)c2ccccc2)sc1-c1csc(Nc2ccc(Cl)cc2)n1`: the activity, negative = inhibition is 3.11% [at 2.29 µM] (inactive). Consider `O=S(=O)(c1cnccc1N1CCN(/N=C/c2ccccc2)CC1)N1CCCCC1`, for which the AC50 was 0.891 µM (active). Turning to `Cc1cnc(CNc2cc(-c3ccoc3)ncn2)cn1`, the “activity, negative = inhibition” value is -21.4% (inactive). As to `O=C(CSc1nc2ccccc2[nH]1)Nc1c(F)cccc1F`, the AC50 is 14.1 µM (active).

Turning to `O=C(c1c[nH]c(=O)n(-c2ccccc2)c1=O)N1CCc2ccccc21`, the “activity, negative = inhibition” value is -8.97% (inactive). On to `CC(=O)c1c(N=CN(C)C)nc(C)nc1-c1ccccc1`, for which the “activity, negative = inhibition” value was -8.85% (inactive). In the case of `COc1ccc(-n2c(=O)c(C)nc3cncnc32)cc1`, the AC50 is 5.01 µM (active). As to `C/C(=N\NC(=O)c1[nH]c2c([N+](=O)[O-])cc(C)cc2c1-c1ccccc1)c1cccnc1`, the AC50 is 1.12 µM (active). As for `NC(=O)CCCC1=NS(=O)(=O)c2ccccc2N1`, the AC50 entry was “inactive”. On to `CC1(C)c2ssc(=S)c2-c2ccccc2N1C(=O)CSC1=NCCS1`, for which the AC50 is 1.78 µM (active). Regarding `Cc1cc(O)c(C(C)C)cc1CN1CCCCC1`, the activity, negative = inhibition is -7.75% [at 11.4 µM] (inactive).

For `N#Cc1ccc(Oc2nc(C(N)=O)cc(-c3ccccc3)n2)cc1`, the “activity, negative = inhibition” value is -2.92% (inactive). Same read-out and setting: the figure for `O=C1CCCC=C1[C@@H](O)CCOC(c1ccccc1)(c1ccccc1)c1ccccc1` is -80.3% [at 11.4 µM] (inactive). `O=C(Nc1ccc(Cl)cc1)OCc1cc(-c2ccccc2Cl)on1`: the activity, negative = inhibition is 28.2% [at 2.29 µM] (inactive). Take `Nc1cccc2cnccc12`: the AC50 was 7.94 µM (active). As to `CCC(=O)Nc1ccc2c(c1)C(=O)c1ccccc1C2=O`, the AC50 is 7.08 µM (active). Turning to `O=C(C(Cc1ccccc1)N1C(=O)C2C3CCC(C3)C2C1=O)N1CCCCC1` (configuration not stated), the AC50 was 12.6 µM (active). As for `COc1ccc(NC(=O)CN2CCN(CC(=O)Nc3ccccc3Cl)CC2)cc1`, the AC50 is 10 µM (active). Same read-out and setting: the figure for `CCC(Sc1nc2cc3c(cc2c(=O)n1Cc1ccco1)OCO3)C(=O)Nc1cccc(OC)c1` (configuration not stated) is 1.26 µM (active). `CCOC(=O)c1ccc(-c2ccc(/C=C(\C#N)C(=O)NCC3CCCO3)o2)cc1` (configuration not stated): the AC50 was 20 µM (active). In the case of `CO[C@@H]1COC(=O)[C@H](COCc2ccccc2)NC(=O)C/C=C\[C@@H](C)[C@H](OC)COC(=O)[C@H](COCc2ccccc2)NC(=O)C/C=C\[C@H]1C`, the activity, negative = inhibition was -6.81% [at 11.4 µM] (inactive). Same read-out and setting: the figure for `Cc1cc2nc(-c3ccc(SCC(=O)N4CCc5ccccc54)nc3)[nH]c2cc1C` is -3.98% [at 2.29 µM] (inactive). With `COc1ccc(CNc2nc(-c3ccc4c(c3)OCO4)nc3ccccc23)c(OC)c1`, the AC50 is 1.26 µM (active).
